Most compounds without a hit are left out; they make up all but 1.5% or so of the library.
PrP 5UTR inh: inhibition of PrP 5' UTR reporter expression; actives 0.35% (n = 340,000); AID 488862, 2010; cell-based PrP 5' UTR mRNA reporter, plate reader; inhibition, % (test concentration not listed); in the data active = inhibition above about 52%
MazF activator: activators of E. coli MazEF toxin-antitoxin RNase, primary screen, biochemical, fluorescence, uHTS. actives 0.32% (n = 350,000). activation, % at 20 µM. FAM/BHQ RNA-DNA oligo cleavage fluorescence, 5 h. AID 504720, 2011; in the data active = activation above about 50%
SARS 3CLpro inh: SARS-CoV 3CLpro protease inhibitors, primary screen, biochemical, quenched FRET; Replicase polyprotein 1ab (Severe acute respiratory syndrome coronavirus), P0C6X7; recombinant SARS-CoV 3CLpro, quenched FRET peptide cleavage; inhibition, % at 6 µM; actives 0.14% (n = 290,000); AID 1706, 2009; in the data active = inhibition above about 12%
PrPC surface inh: inhibitors of human cell surface prion protein PrPC, primary screen, cell-based, TR-FRET; TR-FRET read-out; inhibition, % at 13.8 µM; Major prion protein (Homo sapiens), P04156; AID 720596, 2013; actives 0.43% (n = 370,000); in the data active = inhibition above about 24%
Mtb hypoxia rep: PubChem AID 1159583. M. tuberculosis hypoxia-regulated fluorescent reporter, fluorescence. fluorescence inhibition, % (test concentration not listed). actives 0.1% (n = 300,000); in the data active = fluorescence inhibition mostly above about 23%, no sharp cut-off; inactive = mostly below about 17%
VHR inh abs: VHR1 phosphatase inhibitors, primary screen, biochemical, absorbance, uHTS. Dual specificity protein phosphatase 3 (Homo sapiens), P51452. recombinant VHR phosphatase, pNPP absorbance. inhibition, % at 13.3 µM. actives 0.52% (n = 290,000); in the data active = inhibition above about 50%
PrPC TRFRET cf: confirmation of inhibitors of cell surface human prion protein, confirmation, cell-based, TR-FRET; actives 65% (n = 1,500); AID 743200, 2013; inhibition, % at 13.8 µM; cell surface PrPC level; shares compounds with PrPC surface inh; in the data active = inhibition above about 25%
LD9 tox: cytotoxicity in LD9 cells, cytotoxicity control for cell surface PrPc inhibitor project, cell-based, luminescence, high throughput | shares compounds with PrPC surface inh | luminescence viability | inhibition, % at 13.8 µM | actives 29% (n = 1,500) | AID 743201, 2013; in the data active = inhibition above about 9.5%
Large screens that a line does not name were inactive (follow-up assays come after a bar, where shown).

O=C(Cc1ccccc1)NN=Cc1cc(Br)cc(Br)c1O	none (no result: PrP 5UTR inh, MazF activator, SARS 3CLpro inh, PrPC surface inh, VHR inh abs)
CCOC(=O)COc1cc(Br)c(/C=N/Nc2ccccc2)cc1OC	PrPC surface inh 61 (no result: Mtb hypoxia rep) | PrPC TRFRET cf 64 | LD9 tox inactive
Cc1ccc(NC(=O)CSc2nc(NS(=O)(=O)c3ccccc3)cc(=O)[nH]2)cc1	none (no result: PrPC surface inh)
CSc1ccc(C2=CC(=O)CC(c3ccc(Cl)cc3)C2)cc1 (stereo unspecified)	none (no result: PrP 5UTR inh, MazF activator, SARS 3CLpro inh, PrPC surface inh, VHR inh abs)
COc1ccc2[nH]c3c(NCCC4=CCCCC4)ncnc3c2c1	PrPC surface inh 41 | PrPC TRFRET cf 40 | LD9 tox 22
Cc1ccc(S(=O)(=O)N2CCCCC2)cc1NC(=O)Cn1ncc(Cl)c(Cl)c1=O	PrPC surface inh 31 (no result: SARS 3CLpro inh, VHR inh abs) | PrPC TRFRET cf inactive | LD9 tox 94
CCOc1ccc(/C(O)=C2\C(=O)C(=O)N(c3cc(C)on3)C2c2ccccc2OC)cc1 (stereo unspecified)	PrPC surface inh 35 (no result: Mtb hypoxia rep) | PrPC TRFRET cf 55 | LD9 tox inactive
CCc1ccc(OC)c(S(=O)(=O)Nc2ccc(Cc3ccncc3)cc2)c1	PrPC surface inh 42 | PrPC TRFRET cf 30 | LD9 tox inactive
Nc1nonc1-n1nnc(C(=O)NN=Cc2ccoc2)c1CSc1ccc(Cl)cc1	none (no result: PrP 5UTR inh, MazF activator, SARS 3CLpro inh, PrPC surface inh, VHR inh abs)
CC(=O)Oc1ccc(C(=O)Nc2cccc(C(=O)c3ccc(C)c(C)c3)c2)cc1	PrPC surface inh 35 (no result: SARS 3CLpro inh, VHR inh abs) | PrPC TRFRET cf inactive | LD9 tox inactive
CC(C)(C)c1ccc(OCCC(=O)Nc2cccc(S(=O)(=O)N3CCCCC3)c2)cc1	PrPC surface inh 24 (no result: Mtb hypoxia rep) | PrPC TRFRET cf inactive | LD9 tox inactive
c1ccc2c(c1)nc(N1CCOCC1)c1nncn12	PrPC surface inh 104 | PrPC TRFRET cf inactive | LD9 tox inactive
CC(=NNC(=O)c1nnn(-c2nonc2N)c1C(C)C)c1ccncc1	none (no result: PrP 5UTR inh, MazF activator, SARS 3CLpro inh, PrPC surface inh, VHR inh abs)
Cc1cc(C)n(N=Cc2ccco2)c(=O)c1C#N	none (no result: PrP 5UTR inh, MazF activator, SARS 3CLpro inh, PrPC surface inh, VHR inh abs)
NC(Cc1ccc(F)cc1)c1csc(Nc2ncccn2)n1 (stereo unspecified)	PrPC surface inh 59 (no result: PrP 5UTR inh, MazF activator, SARS 3CLpro inh, Mtb hypoxia rep, VHR inh abs) | PrPC TRFRET cf 55 | LD9 tox 23
CCC(C)(C)c1ccc(Oc2cccc(C(=O)O)c2)cc1	none
Nc1nnc(SCc2nc3scc(-c4ccccc4)c3c(=O)[nH]2)s1	PrPC surface inh 26 | PrPC TRFRET cf 53 | LD9 tox inactive
COc1cc(Cn2c3ccc(NC(=O)NCc4ccc(F)cc4)cc3c(=O)n2C)ccc1F	none (no result: PrP 5UTR inh, MazF activator, SARS 3CLpro inh, Mtb hypoxia rep, VHR inh abs)
CCOC(=O)c1csc(NC(=O)c2ccc(OCC)cc2)n1	PrPC surface inh 29.6 | PrPC TRFRET cf inactive | LD9 tox inactive
COc1ccccc1-c1nnc(Nc2nc3c(OC)cccc3s2)o1	PrPC surface inh 42 | PrPC TRFRET cf 69 | LD9 tox 40
CC(=NNC(=O)Cc1ccc(Cl)cc1)c1ccccc1O	none (no result: PrP 5UTR inh, MazF activator, SARS 3CLpro inh, PrPC surface inh, VHR inh abs)
Cn1c(SCC(=O)N2CCc3ccccc3C2)nnc1-c1cccs1	none
NC(Cc1ccc(Cl)cc1)c1csc(Nc2ncccn2)n1 (stereo unspecified)	PrPC surface inh 52 (no result: PrP 5UTR inh, MazF activator, SARS 3CLpro inh, Mtb hypoxia rep, VHR inh abs) | PrPC TRFRET cf 60 | LD9 tox 13
CN1CCN(C(=O)C2=CC(c3coc4ccccc4c3=O)CC(OCCCCO)O2)CC1 (stereo unspecified)	none (no result: PrP 5UTR inh, MazF activator, SARS 3CLpro inh, PrPC surface inh, VHR inh abs)
CC(=O)Nc1ccc(S(=O)(=O)Nc2cccc3cccnc23)cc1	none
CCn1c(SCC(=O)Nc2cc(C)on2)nnc1-c1cccc(C)c1	none
Cc1cc(CN(C)C(=O)c2cc(COc3ccc4ncccc4c3)on2)on1	none
Cc1oc(=O)c(NC(=O)c2ccccc2)cc1C(N)=O	none
O=C(Nc1cccnc1)c1cccc(S(=O)(=O)N2CCc3ccccc32)c1	none
CCCOc1ccc(C2NC(=S)NC(C)=C2C(=O)c2ccccc2)cc1OC (stereo unspecified)	PrPC surface inh 49.6 | PrPC TRFRET cf 53.0 | LD9 tox inactive
CC(C)Oc1ccc(CCC(=O)NN=Cc2ccncc2)cc1	none (no result: PrP 5UTR inh, MazF activator, SARS 3CLpro inh, PrPC surface inh, VHR inh abs)
C=C1c2cccc(O)c2C(=O)C2C(=O)[C@]3(O)C(=O)C(C(N)=O)C(=O)[C@@H](N(C)C)[C@@H]3[C@@H](O)[C@H]12 (stereo partly specified)	PrPC surface inh 40 (no result: SARS 3CLpro inh, Mtb hypoxia rep, VHR inh abs) | PrPC TRFRET cf inactive | LD9 tox inactive
CCOc1cc(S(=O)(=O)n2cc(-c3ccc(F)cc3)c(N)n2)cc(OCC)c1OCC	PrPC surface inh 29 (no result: Mtb hypoxia rep) | PrPC TRFRET cf inactive | LD9 tox inactive
Cc1cc(O)cc(O)c1/C=N/NC(=O)c1ccc2c(c1)OCCO2	PrPC surface inh 32 (no result: PrP 5UTR inh, SARS 3CLpro inh, Mtb hypoxia rep, VHR inh abs) | PrPC TRFRET cf 25 | LD9 tox 21
COC(=O)C1=C(c2c(C)noc2C)CC2CCC1N2C(=O)NCCCOC(C)C (stereo unspecified)	none (no result: PrP 5UTR inh, MazF activator, SARS 3CLpro inh, PrPC surface inh, VHR inh abs)
CC(=NNC(=O)c1ccoc1C)c1ccc(Cl)s1	none (no result: PrP 5UTR inh, MazF activator, SARS 3CLpro inh, PrPC surface inh, VHR inh abs)
CC(=O)OC[C@]12CC[C@H]3[C@@](C)(CC[C@H]4C(C)(C)CCC[C@]34C)[C@@H]1CC(C1=CC(=O)OC1O)O2 (stereo partly specified)	PrPC surface inh 54 (no result: PrP 5UTR inh, MazF activator, SARS 3CLpro inh, Mtb hypoxia rep, VHR inh abs) | PrPC TRFRET cf 83 | LD9 tox 99
CCN1C(=O)C2C(c3ccc(OC)cc3)N3C(=O)CN(CCOC)C(=O)[C@@]3(C)C2C1=O (stereo partly specified)	none (no result: PrP 5UTR inh, MazF activator, SARS 3CLpro inh, PrPC surface inh, VHR inh abs)
CC=C(C)C(=O)N1CC2(CC(c3cccc(NC(=O)COc4ccc(Cl)cc4)c3)=NO2)CC1C(N)=O (stereo unspecified)	none (no result: PrP 5UTR inh, MazF activator, SARS 3CLpro inh, PrPC surface inh, VHR inh abs)
c1csc(CNc2nc(NCC3CCCCC3)c3sccc3n2)c1	PrPC surface inh 26 (no result: PrP 5UTR inh, MazF activator, SARS 3CLpro inh, Mtb hypoxia rep, VHR inh abs) | PrPC TRFRET cf 26 | LD9 tox 14
CCN(CC)S(=O)(=O)c1ccc2c(c1)nc(CCC(=O)OCC(=O)Nc1cc(Cl)cc(Cl)c1)n2C	PrPC surface inh 28 (no result: Mtb hypoxia rep) | PrPC TRFRET cf inactive | LD9 tox inactive
CC(O)C(NS(=O)(=O)c1ccc(Cl)cc1)C(=O)OCC(=O)c1ccc2c(c1)NC(=O)CO2 (stereo unspecified)	none (no result: SARS 3CLpro inh, VHR inh abs)
Cc1ccc2c(c1)[nH]c1c(N3CCN(Cc4ccccc4)CC3)ncnc12	PrPC surface inh 30 | PrPC TRFRET cf inactive | LD9 tox 50
Cc1nc(-c2ccc(S(=O)(=O)Nc3ccc(Br)cc3Cl)s2)cs1	PrPC surface inh 37 | PrPC TRFRET cf 53 | LD9 tox inactive
CNC(=S)NN=Cc1ccccc1OCC(=O)O	none (no result: PrP 5UTR inh, MazF activator, SARS 3CLpro inh, PrPC surface inh, VHR inh abs)
O=c1c2cn[nH]c2[nH]c(=S)n1-c1cccc2ccccc12	PrPC surface inh 40.0 | PrPC TRFRET cf 45.9 | LD9 tox inactive
CC(=O)c1c[nH]c(C(=O)NC2CCCCCC2)c1	none
CN(C(=O)CSc1cc(C(=O)c2nccn2C)c2ccccc2n1)c1ccccc1	PrPC surface inh 89 | PrPC TRFRET cf 74 | LD9 tox inactive
Cc1ccc(Cc2nc(-c3ccncc3)no2)cc1	PrPC surface inh 72 | PrPC TRFRET cf inactive | LD9 tox inactive

Assay outcomes as filed in PubChem.
